Measurements published in PubChem BioAssay (NCI).
“And” between values parts separate entries of the source, which are not always exact repeats. Identical values can stand only once. About 83,000 compounds went through this panel and 20% of them were active in at least one assay; those are over-represented in the sample as a whole.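 48-hour exposure, single concentration, 96-well plates; percent growth endpoint where 0 means no net growth. Active: below 10.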

Columns and labels:
Assay in all cases: NCI-60 one-dose screen, 48 h (100 = growth as untreated, 0 = no growth, -100 = all killed)
[1] = test system: HCT-15 colon; details: 10 µM unless noted
[2] = test system: HT29 colon; details: 10 µM unless noted
[3] = test system: SNB-75 CNS; details: 10 µM unless noted
[4] = test system: SNB-19 CNS; details: 10 µM unless noted
[5] = test system: U251 CNS; details: 10 µM unless noted
[6] = test system: PC-3 prostate; details: 10 µM unless noted
[7] = test system: SK-MEL-5 melanoma; details: 10 µM unless noted
[8] = test system: UACC-62 melanoma; details: 10 µM unless noted
[9] = test system: LOX IMVI melanoma; details: 10 µM unless noted
[10] = test system: SK-MEL-28 melanoma; details: 10 µM unless noted
[11] = test system: SK-MEL-2 melanoma; details: 10 µM unless noted
[12] = test system: SN12C renal; details: 10 µM unless noted
[13] = test system: TK-10 renal; details: 10 µM unless noted
[14] = test system: CCRF-CEM leukemia; details: 10 µM
[15] = test system: MOLT-4 leukemia; details: 10 µM unless noted
[16] = test system: A498 renal; details: 10 µM unless noted
[17] = test system: EKVX NSCLC; details: 10 µM
[18] = test system: UO-31 renal; details: 10 µM unless noted
[19] = test system: ACHN renal; details: 10 µM unless noted
[20] = test system: CAKI-1 renal; details: 10 µM unless noted

Measured: growth

CCOC(=O)c1c(C)cc(=O)oc1C
inactive: [1] 102% | [2] 103% | [3] 94% | [4] 96.2% | [5] 98.3% | [6] 92% | [7] 106% | [8] 95.3% | [9] 105% | [10] 115% | [11] 125% | [12] 98.6% | [13] 121% | [14] 100% | [15] 101%

N#CC(C#N)N=Nc1cc(Cl)ccc1Cl
inactive: [1] 101% | [2] 101% | [3] 74.8% | [4] 93.6% | [5] 96.6% | [6] 106% | [7] 106% | [8] 99.1% | [9] 109% | [10] 109% | [11] 85.6% | [12] 103% | [13] 105% | [16] 110% | [14] 94.7% | [15] 92.4%

c1ccc2c(c1)OC1OC2Oc2ccccc21
inactive: [1] 98.1% | [2] 95.6% | [3] 90% | [4] 97.6% | [5] 102% | [6] 91.6% | [7] 103% | [8] 92.5% | [9] 91.1% | [10] 103% | [11] 87.7% | [17] 105% | [12] 98.9% | [18] 90.1% | [13] 97.6% | [19] 101% | [20] 113% | [16] 117% | [14] 97.6% | [15] 95.4%

CCN(CCNS(C)(=O)=O)c1ccc(N)c(C)c1
inactive: [1] 71.5% and 106% | [2] 87.8% | [3] 128% and 95.5% | [4] 101% and 109% | [5] 82.3% and 108% | [6] 86.7% and 78.7% | [7] 81.1% and 98.4% | [8] 71.4% and 82.2% | [9] 52.9% and 68.4% | [10] 80.2% and 104% | [11] 21.6% | [12] 88.1% and 93.5% | [13] 55.8% and 17.7% | [19] 27.9% and 76.2% | [20] 39.4% and 73.2% | [14] 35.7% | [15] 66.3% and 96.3%

CC[C@H](CC[C@@H](C)[C@H]1CC[C@H]2[C@@H]3CC=C4C[C@@H](O)CC[C@]4(C)[C@H]3CC[C@]12C)C(C)C
inactive: [1] 80.9% and 102% | [2] 101% and 109% | [3] 81.3% and 101% | [4] 99.5% and 98.1% | [5] 90.3% and 104% | [6] 106% and 98.2% | [7] 95.2% and 105% | [8] 96% and 101% | [9] 92.6% and 101% | [10] 99.9% and 103% | [11] 100% and 117% | [12] 94.7% and 105% | [13] 91.7% and 107% | [20] 93.2% and 90% | [16] 103% and 105% | [14] 91.1% and 97.8% | [15] 108% and 103%

O=C(CO)C(O)C(O)C(O)C(O)CO (stereo not drawn)
inactive: [1] 103% | [2] 109% | [3] 106% and 89.1% | [4] 104% and 103% | [5] 95.7% and 95.4% | [6] 101% and 96.1% | [7] 95.4% and 103% | [8] 98.3% and 101% | [9] 103% and 98.5% | [10] 108% and 101% | [11] 104% and 108% | [12] 99.8% and 97.3% | [18] 97.8% and 96.6% | [13] 106% and 102% | [19] 110% and 109% | [20] 102% and 101% | [14] 103% and 105% | [15] 106% and 95.8%

c1ccc(-c2nc3ccccc3s2)cc1
inactive: [1] 92.2% | [2] 114% | [3] 91.7% | [4] 95.3% | [5] 99.6% | [6] 86.9% | [7] 89.8% | [8] 75.7% | [9] 88.5% | [10] 104% | [11] 112% | [12] 88.7% | [20] 79.7% | [14] 101% | [15] 103%
